Experimental data taken from PubChem BioAssay.
The source made the active and inactive calls.

Legend:
Albumin (Bos taurus) = Albumin (Bos taurus) (UniProt P02769); assay: bovine serum albumin binders on microarray, profiling panel, artefact control for SMM control protein annotation, biochemical, small-molecule microarray, Alexa647 label, 635/667 nm fluorescence (AID 1118); settings: BSA-A647 binding, fluorescence 635 nm, higher = more signal;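 also: score merges 667 nm emission intensity and signal-to-noise per printed compound spot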
Sequence of Albumin (Bos taurus) (P02769 whole entry, looked up): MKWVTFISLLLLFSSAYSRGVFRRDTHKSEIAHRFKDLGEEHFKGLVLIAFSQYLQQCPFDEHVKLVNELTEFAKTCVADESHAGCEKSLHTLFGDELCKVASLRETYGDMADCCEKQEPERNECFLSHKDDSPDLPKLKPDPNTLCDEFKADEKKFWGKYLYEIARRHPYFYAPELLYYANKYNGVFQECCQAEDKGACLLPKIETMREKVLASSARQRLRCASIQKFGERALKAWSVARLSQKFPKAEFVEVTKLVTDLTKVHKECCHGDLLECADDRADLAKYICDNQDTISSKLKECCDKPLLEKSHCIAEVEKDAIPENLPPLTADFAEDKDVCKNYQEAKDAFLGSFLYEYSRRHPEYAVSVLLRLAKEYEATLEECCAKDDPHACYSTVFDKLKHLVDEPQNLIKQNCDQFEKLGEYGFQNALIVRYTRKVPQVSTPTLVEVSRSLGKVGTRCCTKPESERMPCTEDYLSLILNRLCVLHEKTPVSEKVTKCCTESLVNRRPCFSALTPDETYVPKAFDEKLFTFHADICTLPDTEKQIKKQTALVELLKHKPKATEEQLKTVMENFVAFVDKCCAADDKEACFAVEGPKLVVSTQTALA

[1] = small-molecule microarray binders of probe aXIP, primary screen, biochemical, NeuroSMM set, 635/667 nm fluorescence (AID 1119); settings: higher = more signal, called active from +8 up or from −8 down;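 also: probe is the protein aXip251-270 applied at 1 µg/mL to compound-printed slides; binding of probe to printed compounds measured as 667 nm fluorescence plus signal to noise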
[2] = small-molecule binders of probe aNOTCH3, primary screen, biochemical, small-molecule microarray, 635/667 nm fluorescence (AID 1120); settings: higher = more signal;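 also: probe is a biotin-tagged antibody raised against NOTCH3 rather than NOTCH3 protein; score merges spot fluorescence near 667 nm with spot signal to noise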
[3] = small-molecule binders of probe aNOTCH2, primary screen, biochemical, small-molecule microarray, 635/667 nm fluorescence (AID 1121); settings: higher = more signal;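 also: score merges feature fluorescence read at 667 nm with its signal to noise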
[4] = biological target: Carbonic anhydrase 2 (Homo sapiens) (UniProt P00918); assay: CAII small-molecule binders, profiling panel, biochemical, small-molecule microarray, Alexa647-labelled CAII (AID 1122); settings: CAII-A647 binding fluorescence, higher = more signal
[5] = COS7 lysate on small-molecule microarray, probe aHis, 635 nm (AID 1123); settings: COS7 cell lysate, fluorescence, higher = more signal;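 also: z-score combines 667nm fluorescence intensity with signal-to-noise per printed compound spot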
[6] = compound binding in COS7 lysate, probe aLAP1, primary screen, cell lysate, small-molecule microarray (AID 1124); settings: probe aLAP1, fluorescence, higher = more signal;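 also: lysate comes from COS7 cells expressing LAP1 and is applied at 0.3 µg/mL; score merges spot fluorescence near 667 nm with signal-to-noise over triplicate slides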
Sam68 (KHDRBS1) = assay: Sam68 small-molecule binders, primary screen, biochemical, small-molecule microarray, 635 nm fluorescence (AID 1125); settings: small-molecule microarray binding, higher = more signal;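 also: score merges 667 nm channel intensity with signal to noise over triplicate slides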
[7] = test system: Chordin-like protein 2 (CHRDL2); assay: CHRDL2 small-molecule binders, primary screen, biochemical, small-molecule microarray, 635 nm fluorescence (AID 1126); settings: small-molecule microarray binding, fluorescence 635 nm; higher = more signal;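 also: printed compound slides probed with Chrdl2 protein at 4 µg/mL for 1 h at 4 C; score merges 667 nm emission intensity with signal to noise over three replicate slides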
[8] = biological target: Concanavalin-A (Canavalia ensiformis) (UniProt P02866); assay: ConA small-molecule binders, primary screen, artefact control for SMM control protein annotation, biochemical, small-molecule microarray, Alexa647 label, 635 nm (AID 1127); settings: ConA-A647 binding fluorescence, higher = more signal;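 also: z combines 667 nm emission intensity with signal-to-noise across three replicate slides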
Sequence of Concanavalin-A (Canavalia ensiformis) (P02866 whole entry, looked up): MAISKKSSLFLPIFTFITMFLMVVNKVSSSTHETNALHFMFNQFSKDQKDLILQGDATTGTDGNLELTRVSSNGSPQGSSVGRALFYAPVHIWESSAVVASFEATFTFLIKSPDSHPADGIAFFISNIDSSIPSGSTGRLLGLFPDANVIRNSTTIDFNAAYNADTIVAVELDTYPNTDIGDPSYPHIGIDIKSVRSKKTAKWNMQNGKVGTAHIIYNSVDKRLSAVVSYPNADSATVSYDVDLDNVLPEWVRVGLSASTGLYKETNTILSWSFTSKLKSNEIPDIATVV

[9] = anti-His antibody binders, primary screen, artefact control for SMM control protein annotation, biochemical, small-molecule microarray, 635 nm fluorescence (AID 1128); settings: anti-His Alexa647 antibody binding, higher = more signal;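 also: score merges feature fluorescence with signal-to-noise for each printed compound spot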
[10] = test system: Human papillomavirus type 1a E7 protein (residues 1-88); assay: HPV1a E7 small-molecule binders, primary screen, biochemical, small-molecule microarray, residues 1-88, 635 nm (AID 1129); settings: small-molecule microarray binding, fluorescence 635 nm; higher = more signal
[11] = biological target: Focal adhesion kinase 1 (Homo sapiens) (UniProt Q05397); assay: small-molecule microarray binders of FAK, primary screen, biochemical, 635/667 nm fluorescence, BSA, DTT (AID 1130); settings: PTK2 binding, 635 nm fluorescence, higher = more signal;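 also: composite of spot emission at 667 nm and signal to noise over triplicate slides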
Sequence of Focal adhesion kinase 1 (Homo sapiens) (Q05397 whole entry, looked up): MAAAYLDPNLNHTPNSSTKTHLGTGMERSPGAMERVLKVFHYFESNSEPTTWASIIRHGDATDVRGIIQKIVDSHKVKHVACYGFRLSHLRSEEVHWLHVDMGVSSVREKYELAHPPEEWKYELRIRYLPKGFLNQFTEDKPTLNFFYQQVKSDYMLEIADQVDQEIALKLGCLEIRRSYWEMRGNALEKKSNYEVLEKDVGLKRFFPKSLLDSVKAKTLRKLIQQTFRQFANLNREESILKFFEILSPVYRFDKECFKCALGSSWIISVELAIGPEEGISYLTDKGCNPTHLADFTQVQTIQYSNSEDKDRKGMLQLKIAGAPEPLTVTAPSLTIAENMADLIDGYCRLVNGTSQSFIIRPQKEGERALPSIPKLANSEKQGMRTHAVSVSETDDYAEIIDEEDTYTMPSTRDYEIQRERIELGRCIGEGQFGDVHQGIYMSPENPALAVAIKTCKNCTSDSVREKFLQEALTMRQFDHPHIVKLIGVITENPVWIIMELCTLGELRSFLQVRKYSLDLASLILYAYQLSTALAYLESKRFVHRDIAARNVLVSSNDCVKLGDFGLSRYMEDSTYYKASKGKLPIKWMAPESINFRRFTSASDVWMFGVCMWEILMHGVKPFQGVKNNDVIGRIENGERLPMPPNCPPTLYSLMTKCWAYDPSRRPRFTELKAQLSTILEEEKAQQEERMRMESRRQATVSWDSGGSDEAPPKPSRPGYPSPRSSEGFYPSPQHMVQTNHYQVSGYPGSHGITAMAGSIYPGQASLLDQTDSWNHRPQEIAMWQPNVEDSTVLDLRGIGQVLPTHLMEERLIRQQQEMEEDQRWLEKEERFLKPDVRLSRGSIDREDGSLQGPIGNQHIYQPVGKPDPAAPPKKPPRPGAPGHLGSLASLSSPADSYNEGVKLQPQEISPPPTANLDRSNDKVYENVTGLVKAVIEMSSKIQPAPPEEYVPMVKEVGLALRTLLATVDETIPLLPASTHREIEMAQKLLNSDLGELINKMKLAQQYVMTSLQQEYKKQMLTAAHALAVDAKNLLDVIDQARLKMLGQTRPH

[12] = test system: Fibrinogen (Alexa647-labelled); assay: fibrinogen binders on compound microarrays, profiling panel, artefact control for SMM control-protein annotation, biochemical, small-molecule microarray, 635/667 nm fluorescence (AID 1131); settings: fibrinogen-A647 binding fluorescence, higher = more signal;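 also: z-score merges 667 nm fluorescence with per-spot signal-to-noise over triplicate slides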
[13] = biological target: Follistatin (Homo sapiens) (UniProt P19883); assay: follistatin binders on small-molecule microarrays, primary screen, biochemical, small-molecule microarray, 635/667 nm fluorescence (AID 1132); settings: FST binding, 635 nm fluorescence, higher = more signal
Sequence of Follistatin (Homo sapiens) (P19883 whole entry, looked up): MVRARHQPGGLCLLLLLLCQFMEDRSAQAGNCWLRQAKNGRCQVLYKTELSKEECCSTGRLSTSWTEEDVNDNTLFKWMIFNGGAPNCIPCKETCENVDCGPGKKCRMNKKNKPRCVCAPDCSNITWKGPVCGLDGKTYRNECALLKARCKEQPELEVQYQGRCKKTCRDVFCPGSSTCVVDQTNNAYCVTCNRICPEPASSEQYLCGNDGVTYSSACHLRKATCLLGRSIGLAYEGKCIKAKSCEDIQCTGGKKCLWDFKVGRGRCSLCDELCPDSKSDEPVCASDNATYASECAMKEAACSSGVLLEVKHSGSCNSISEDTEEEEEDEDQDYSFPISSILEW

[14] = biological target: Fibroblast growth factor 2 (Homo sapiens) (UniProt P09038); assay: FGF2 binders on small-molecule microarrays, primary screen, biochemical, small-molecule microarray, 635/667 nm fluorescence (AID 1133); settings: small-molecule microarray binding, FGF2, fluorescence 635/667; higher = more signal
Sequence of Fibroblast growth factor 2 (Homo sapiens) (P09038 whole entry, looked up): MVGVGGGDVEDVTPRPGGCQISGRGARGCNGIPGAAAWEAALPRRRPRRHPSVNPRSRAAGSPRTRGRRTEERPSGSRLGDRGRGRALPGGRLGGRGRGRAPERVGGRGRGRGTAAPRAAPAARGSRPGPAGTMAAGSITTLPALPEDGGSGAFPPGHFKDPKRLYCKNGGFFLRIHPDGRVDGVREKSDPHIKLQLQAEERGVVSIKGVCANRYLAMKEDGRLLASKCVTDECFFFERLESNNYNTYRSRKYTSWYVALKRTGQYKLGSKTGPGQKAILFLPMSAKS

[15] = mitochondrial membrane potential change in A549 cells, profiling panel, cell-based, JC-1 fluorescence, basal, 24 h, 100 nL (AID 1138); settings: higher = more signal;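 also: A549 lung adenocarcinoma cells under basal conditions with no added stimulus; test concentration not given here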
Lefty1 = Lefty1 binders on small-molecule microarrays, primary screen, biochemical, small-molecule microarray, 635/667 nm fluorescence (AID 1139); settings: small-molecule microarray binding, fluorescence 635/667; higher = more signal
[16] = test system: wheat germ agglutinin (Triticum aestivum), Alexa647-labelled; assay: wheat germ agglutinin binders on compound microarrays, profiling panel, artefact control for SMM control-protein annotation, biochemical, small-molecule microarray, 635/667 nm fluorescence (AID 1140); settings: WGA-A647 binding, 635 nm fluorescence, higher = more signal;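 also: score merges 667 nm feature emission with signal to noise over triplicate slides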
[17] = biological target: Luciferin 4-monooxygenase (Photinus pyralis) (UniProt P08659); assay: firefly luciferase enzyme inhibitors, primary screen, biochemical, luminescence, purified enzyme, 2006 set (AID 1141); settings: SteadyGlo luminescence, 30 min, higher = more signal, called active from +8 up or from −8 down;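 also: cell-free assay with purified firefly luciferase at 100 ng per well in PBS; test concentration not given here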
Sequence of Luciferin 4-monooxygenase (Photinus pyralis) (P08659 whole entry, looked up): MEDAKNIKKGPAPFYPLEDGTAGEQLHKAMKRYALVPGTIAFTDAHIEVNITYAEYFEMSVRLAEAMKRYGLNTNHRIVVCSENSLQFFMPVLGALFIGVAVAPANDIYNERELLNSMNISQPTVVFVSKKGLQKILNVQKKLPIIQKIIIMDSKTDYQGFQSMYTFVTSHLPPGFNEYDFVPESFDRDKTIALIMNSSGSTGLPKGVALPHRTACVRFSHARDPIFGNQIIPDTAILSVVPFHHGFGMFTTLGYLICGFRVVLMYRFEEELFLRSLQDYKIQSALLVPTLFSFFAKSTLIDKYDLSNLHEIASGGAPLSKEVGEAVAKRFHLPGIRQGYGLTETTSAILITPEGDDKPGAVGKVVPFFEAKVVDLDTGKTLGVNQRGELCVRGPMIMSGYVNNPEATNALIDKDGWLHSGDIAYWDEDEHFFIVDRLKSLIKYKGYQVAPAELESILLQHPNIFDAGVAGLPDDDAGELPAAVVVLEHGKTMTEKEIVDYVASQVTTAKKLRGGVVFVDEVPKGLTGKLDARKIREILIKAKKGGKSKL

Row | Compound | composite z-score (Albumin (Bos taurus)) | composite Z-score [1] | composite z-score [2] | composite z-score [3] | composite z-score [4] | composite z-score [5] | composite z-score [6] | composite z-score (Sam68 (KHDRBS1)) | composite z-score [7] | composite z-score [8] | composite z-score [9] | composite z-score [10] | composite z-score [11] | composite z-score [12] | composite z-score [13] | composite z-score [14] | z-score [15] | composite z-score (Lefty1) | composite z-score [16] | z-score [17]
1 | COC(=O)C(CC#Cc1ccc2c(c1)[C@]1(C(=O)N2)[C@H](C(=O)Nc2nc3ccccc3s2)[C@H]2C(=O)O[C@H](c3ccccc3)[C@H](c3ccccc3)N2[C@@H]1c1ccc(O)cc1)C(=O)OC | 0.646 | 0.298 (inactive) | -0.0431 | -0.0846 | 0.378 | 1.96 | 0.301 | 1.3 | 0.673 | 1.04 | 0.274 | 1.24 | 0.936 | 0.947 | 1.2 | 0.973 | -2.25 | 0.963 | 1.01 | 0.416 (inactive)
2 | O=C1[C@@]23C=C(Br)[C@H](C[C@@H]2CCOC3)[C@@]12CO2 | -0.169 | -0.775 (inactive) | 0.146 | -0.162 | -0.0433 | -0.128 | 0.522 | 0.166 | 0.518 | 0.311 | 0.477 | 0.235 | -0.176 | 0.332 | 0.327 | 0.469 | 1.23 | 0.406 | 0.128 | -0.54 (inactive)
3 | COC(=O)C(CC#Cc1ccc2c(c1)[C@]1(C(=O)N2)[C@H](c2ccc(OCCO)cc2)N2[C@H](c3ccccc3)[C@H](c3ccccc3)OC(=O)[C@H]2[C@@H]1C(=O)Nc1nc2ccccc2s1)C(=O)OC | 0.959 | -0.0045 (inactive) | 0.0038 | -0.183 | 0.546 | 2.4 | -0.065 | 1.31 | 0.326 | 1.16 | 1.6 | 1.23 | 0.633 | 0.998 | 0.989 | 0.408 | -2.05 | 0.417 | 0.638 | -0.877 (inactive)
4 | COc1ccc(CCNC(=O)[C@@]2(C)c3ccccc3C(=O)N(C(C)C)[C@H]2c2ccc(CO)cc2)cc1 | 0.252 | 0.768 (inactive) | -0.0074 | -0.151 | 0.578 | 0.216 | 0.591 | -0.38 | 0.397 | 0.613 | 1.63 | 1.19 | -0.0743 | 0.0931 | 0.674 | 0.493 | 0.537 | 0.826 | 0.544 | -1.19 (inactive)
5 | [N-]=[N+]=Nc1ccccc1[C@@H]1OC(c2ccc(OCCCO)cc2)=N[C@]1(CCS(=O)(=O)c1ccccc1)C(N)=O | 0.935 | 0.185 (inactive) | 0.308 | 0.125 | 0.438 | 2.02 | 1.66 | 1.29 | -0.227 | 1.16 | 0.712 | 1.23 | 0.203 | 1.02 | 1.28 | 0.423 | -0.995 | -0.411 | 0.881 | -13.5 (active)
6 | C=CCN1C(=O)[C@]2(O[C@H](CCn3cc([C@H](O)c4ccccc4)nn3)[C@@H]([Si](C)(C)c3ccc(OC)cc3)[C@@H]2C)c2ccccc21 | -0.0698 | 0.0503 (inactive) | -0.253 | -0.156 | -0.238 | -0.011 | 0.0809 | -0.776 | -0.278 | -0.847 | -0.435 | -0.723 | -0.458 | -1.07 | -0.696 | -0.403 | -0.156 | -0.581 | 0.417 | 0.184 (inactive)
7 | CC(C)(C)OC(=O)CC[C@]1(C(=O)N2CCOCC2)N=C(c2ccc(OCCCO)cc2)O[C@H]1c1ccccc1N=[N+]=[N-] | 0.55 | 0.103 (inactive) | 0.133 | 0.119 | 0.743 | 2.36 | 0.947 | 1.28 | -0.135 | 0.973 | 2.82 | 1.27 | 0.566 | 0.946 | 1.18 | 0.449 | 2.26 | 0.146 | 1.02 | -9.23 (active)
8 | COC(=O)C(CC#Cc1ccc2c(c1)[C@]1(C(=O)N2)[C@H](C(=O)Nc2nc3ccccc3s2)[C@H]2C(=O)O[C@H](c3ccccc3)[C@H](c3ccccc3)N2[C@@H]1c1ccccc1OCCO)C(=O)OC | 0.987 | -0.323 (inactive) | 0.116 | -0.0859 | 0.663 | 1.69 | 0.636 | 1.3 | -0.154 | 1.14 | 1.41 | 1.24 | 1.04 | 0.964 | 0.931 | 0.452 | -2.25 | 0.625 | 1.29 | -0.293 (inactive)
9 | CCOC(=O)C[C@H]1[C@H](OC(=O)c2ccc(-c3ccccc3)cc2)[C@@H](NC(=O)Cc2ccc(OC)cc2)c2cc(OCCCO)ccc2N1C(=O)c1ccccc1 | 0.167 | 0.0175 (inactive) | 0.15 | -0.135 | -0.0516 | 0.614 | -0.105 | 0.264 | -0.348 | 0.0776 | 0.0013 | -0.483 | 0.0865 | 0.44 | 0.349 | 0.0164 | 0.188 | 0.299 | 0.241 | 0.785 (inactive)
10 | C=C[C@@H](COC(=O)OC(C)(C)C)N(Cc1ccc(OC)cc1)S(=O)(=O)c1ccc(Br)cc1 | -0.0125 | 0.342 (inactive) | 0.185 | -0.154 | -0.0303 | 0.456 | -0.024 | 0.828 | 0.708 | 0.802 | 1.03 | 1.11 | 0.43 | 0.731 | 0.844 | 0.683 | 3.28 | 0.9 | 0.285 | -0.694 (inactive)
